# According to PubChem BioAssay (NCI):
# This is part of a sample that, as a whole, favours compounds with a hit. Of some 83,000 tested, about 20% had one in any assay.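 How to read the values: 0–100, growth inhibition (40 = 60% inhibited); 0, no net growth; -100 to 0, cell death (-40 = 40% of starting cells died; -100 = all dead).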 Values without a mark were called inactive. Activity calls are given as the source filed them. Rule for the calls: active = growth percent below 10; inactive = the rest.
# How the values were obtained:
# Assay in all cases: NCI-60 one-dose screen, 48 h (100 = growth as untreated, 0 = no growth, -100 = all killed)
# RPMI-8226 leukemia = conditions: 10 µM unless noted
# OVCAR-8 ovarian = conditions: 10 µM unless noted
# OVCAR-5 ovarian = conditions: 10 µM unless noted
# OVCAR-4 ovarian = conditions: 10 µM unless noted
# SK-OV-3 ovarian = conditions: 10 µM unless noted
# IGROV1 ovarian = conditions: 10 µM unless noted
# OVCAR-3 ovarian = conditions: 10 µM unless noted
# HS 578T breast = conditions: 10 µM unless noted
# NCI/ADR-RES ovarian = conditions: 10 µM unless noted
# T-47D breast = conditions: 10 µM unless noted
# BT-549 breast = conditions: 10 µM unless noted
# MDA-MB-435 melanoma = conditions: 10 µM unless noted
# SW-620 colon = conditions: 10 µM unless noted
# MCF7 breast = conditions: 10 µM
# HCT-116 colon = conditions: 10 µM unless noted
# HCC-2998 colon = conditions: 10 µM unless noted
# KM12 colon = conditions: 10 µM unless noted
Structure (SMILES),growth (RPMI-8226 leukemia),growth (OVCAR-8 ovarian),growth (OVCAR-5 ovarian),growth (OVCAR-4 ovarian),growth (SK-OV-3 ovarian),growth (IGROV1 ovarian),growth (OVCAR-3 ovarian),growth (HS 578T breast),growth (NCI/ADR-RES ovarian),growth (T-47D breast),growth (BT-549 breast),growth (MDA-MB-435 melanoma),growth (SW-620 colon),growth (MCF7 breast),growth (HCT-116 colon),growth (HCC-2998 colon),growth (KM12 colon)
c1ccc(CNc2nc(Nc3ccccc3)nc3ccccc23)cc1,45.4%,34.9%,72.8%,36.8%,3.4% (active),63.2%,39.6%,44.4%,62.3%,77.4%,89.2%,11.7%,56.1%,56.9%,58.2%,37.2%,71.8%
Nc1nc(Nc2cccc(F)c2)nc2ccccc12,0.232% (active),55.9%,54.1%,40.4%,72.7%,28%,50.6%,63.9%,38.1%,41.5%,75.7%,,35.1%,41.5%,23.1%,-59.9% (active),59.2%
CCCCCCc1cc2cc(-c3nc4ccccc4[nH]3)c(=Nc3ccccc3C)oc2cc1O,-20.2% (active),55.8%,57.7%,39.4%,67%,39.5%,41.9%,68.8%,49.9%,29%,77.3%,,29.6%,17.5%,19.2%,-78.2% (active),36.4%
Cn1nc(C(F)(F)F)c(-c2ccc(Cl)c(C(F)(F)F)c2)c1-c1ccc(OCc2ccc(Cl)cc2)cc1O,-17.9% (active),7.41% (active),53.4%,30.2%,20.6%,38.9%,1.24% (active),22.8%,8.38% (active),-0.38% (active),39.8%,,13.9%,4.01% (active),-0.403% (active),13.5%,8.83% (active)
CC(C)C[C@H](C(=O)N[C@H](C(N)=O)C(C)C)N1CC=CCN(OCc2ccccc2)S1(=O)=O,98.7% [2.5 µM],95.2% [2.5 µM],95.2% [2.5 µM],109% [2.5 µM],88.3% [2.5 µM],107% [2.5 µM],112% [2.5 µM],107% [2.5 µM],95.6% [2.5 µM],95.7% [2.5 µM],98.5% [2.5 µM],115% [2.5 µM],102% [2.5 µM],,83.2% [2.5 µM],108% [2.5 µM],114% [2.5 µM]
COc1ccc(Cn2c(Br)c3c(c2-c2cc(OC)c(OC)c(OC)c2)CCc2sc(NC(=O)c4ccc(OC)cc4)nc2-3)cc1,81.7%,96%,102%,93.3%,108%,79.2%,92.7%,83.7%,89.2%,77.3%,96.1%,99.5%,96.2%,,90.8%,108%,94.2%
CCN(CC)CCNC(=O)C(Cl)=C1C(Cl)=C(Cl)C(Cl)=C1Cl,30.6%,15.8%,120%,41.9%,58.7%,59.1%,40.1%,82.2%,44.7%,56.6%,33.3%,33.9%,34.7%,,13.9%,,23.6%
O=S1(=O)N(Cc2ccccc2)[C@@H](Cc2ccccc2)C2O[C@H]2[C@H](Cc2ccccc2)N1Cc1ccccc1 (stereo partly drawn),27.9%,52.4%,93.5%,6.6% (active),47%,60.6%,62.8%,98.9%,40%,32.5%,63.1%,60.1%,50.6%,,17%,61.4%,40.2%
O=C(N/N=C/c1ccccc1Cl)C(=O)Nc1cccc(C(F)(F)F)c1,93.9%,83%,97.4%,101%,102%,92.9%,115%,111%,98.4%,90.2%,112%,,104%,97.3%,92.1%,96.6%,103%
CC(=O)Nc1nc2c(s1)CCc1c-2cn(S(=O)(=O)c2ccccc2)c1-c1ccccc1,57.7%,79.7%,97.4%,84.3%,101%,97.2%,80.5%,91.3%,49.7%,49.3%,97.7%,59.7%,79.5%,,57.9%,80.4%,54.9%
Oc1ccc(-c2nc(-c3ccc4oc5ccc(-c6[nH]c(-c7ccc(O)cc7)nc6-c6ccccc6)cc5c4c3)c(-c3ccccc3)[nH]2)cc1,19.8%,72.8%,74.3%,52.9%,87%,34.1%,43.6%,66.8%,72.3%,46.8%,57.2%,43.5%,54.7%,,31.3%,62.3%,50.8%
CCOC(=O)c1cc2c(n1Cc1ccccc1)-c1oncc1CCC2,64.4%,80.9%,101%,72.9%,87.1%,58%,76.6%,76.5%,52.3%,80.7%,101%,-7.87% (active),43%,,64.7%,87.5%,56.1%
COc1ccc(C2C3=C(COC3=O)N(CCO)c3cc4c(cc32)CCC4)cc1 (stereo not drawn),86.8%,58.4%,96.2%,75.9%,57.3%,51.8%,0.832% (active),69.7%,65.3%,31.5%,38.4%,0.306% (active),31.5%,,33.5%,61.1%,21.2%
CCOC(=O)C1=C(C)c2ccc(OC)c(OC)c2C1,85.3%,95.7%,102%,84.7%,103%,104%,117%,120%,101%,78%,108%,112%,104%,,102%,91.2%,101%
Cn1c2c(c(=O)[nH]c1=O)NC1=C(C(=O)c3ccccc31)C1(C=C(O)c3ccccc31)N2 (stereo not drawn),105%,107%,111%,71.3%,111%,95.5%,95.4%,110%,117%,108%,180%,,123%,91%,96.5%,130%,104%
COc1ccc(C2C3=C(COC3=O)N(CCO)c3cc4c(cc32)CCC4)cc1OC (stereo not drawn),33.4%,26.7%,57.3%,28.3%,24.8%,24.2%,-18.6% (active),21.1%,31.3%,22.6%,29.2%,-45.6% (active),14.7%,,14.3%,-0.413% (active),-8.65% (active)
COc1ccc(-n2c(C(O)c3ccccc3)n[nH]c2=S)cc1 (stereo not drawn),93.3%,103%,93.4%,102%,101%,99.1%,95.8%,111%,103%,97.7%,110%,,105%,93.7%,96.3%,106%,101%
COc1ccc(C2Nc3ncnc(N)c3N=C3c4ccccc4C(=O)C32)cc1 (stereo not drawn),80%,108%,98.1%,82.8%,84.7%,79.4%,83.9%,94.5%,105%,80.8%,94.3%,96.9%,103%,,95.7%,104%,110%
